Results filed as inconclusive are left out. Active and inactive are the calls of the source. Calls follow the shape of the dose curve; as a rule, active = well fitted curve in either direction with a large enough effect (not every such curve was filed as active); inconclusive = small, poorly fitted or top-dose-only effect, or another doubt; inactive = flat fitted curve, though single readings scatter.
target: Mitogen-activated protein kinase 10 (Mus musculus) (UniProt Q61831); test: JNK3 AlphaScreen Assay (AID 530); conditions: JNK3 lysate, c-Jun phosphorylation; series mostly up to 57.1 µM;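 also: kinase came from lysate of stimulated human HepG2 cells; signal reports phosphorylation of biotinylated GST-cJun 1-79 at Ser73 with 10 µM ATP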
How it was run: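 Activity was read by AlphaScreen after JNK3-containing HepG2 lysate (cytokine pre-activated) phosphorylated biotinylated GST-cJun with 10 uM ATP at room temperature. Phospho-Ser73 cJun antibody with Protein-A acceptor beads provided detection.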

outcome, inactive:
COC(=O)[C@@]1(Cc2ccc(F)cc2)[C@H]2c3cc(C(=O)N(C)C)n(CCc4ccc(OC)c(Br)c4)c3C[C@H]2CN1C(=O)c1ccccc1
CS(=O)(=O)c1ccc(CNC(=O)[C@H]2C[C@@H]2[C@H](NP(=O)(c2ccccc2)c2ccccc2)c2ccccc2)cc1
COC(=O)[C@@]1(Cc2ccc(F)cc2)[C@H]2c3cc(C(=O)N4CCCC4)n(Cc4cc(F)cc5c4OCOC5)c3C[C@H]2CN1C(=O)c1ccccc1
COC(=O)[C@@]1(Cc2ccc(F)cc2)[C@H]2c3cc(C(=O)N4CCCC4)n(CCSCCO)c3C[C@H]2CN1C(=O)c1ccccc1
COC(=O)[C@@]1(Cc2ccc(OC)cc2)[C@H]2c3cc(C(=O)N4CCCC4)n(Cc4ccsc4Br)c3C[C@H]2CN1C(=O)c1ccccc1
O=C(NCc1ccccn1)[C@@H]1C[C@H]1[C@@H](NP(=O)(c1ccccc1)c1ccccc1)c1ccccc1
COC(=O)[C@@]1(Cc2ccc(OC)cc2)[C@H]2c3cc(C(=O)N(C)C)n(Cc4ccccn4)c3C[C@H]2CN1C(=O)c1ccccc1
C/C(=C\C1CCCCC1)C(NC(=O)c1cccnc1)c1ccc(-c2ccccc2)cc1 (stereo unspecified)
CCCC/C=C/C(NC(=O)c1ccc(C(=O)OC)cc1)c1ccccc1 (stereo unspecified)
COC(=O)[C@@]1(Cc2ccc(F)cc2)[C@H]2c3cc(C(=O)N(C)C)n(CCF)c3C[C@H]2CN1C(=O)c1ccccc1
COC(=O)[C@@]1(Cc2ccc(F)cc2)[C@H]2c3cc(C(=O)N(C)C)n(Cc4ccc(OC)c(OC)c4)c3C[C@H]2CN1C(=O)c1ccccc1

From PubChem BioAssay (NCATS)
